Laboratory results reported in PubChem BioAssay (NCI).
About 83,000 compounds went through this panel and 20% of them were active in at least one assay; those are over-represented in the sample as a whole.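 Treatment: one concentration, 48 hours, 96-well format. Scoring: percent growth, with anything below 10 considered active.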 A number with no mark means an inactive call. Activity calls are given as the source filed them.

How the values were obtained:
Assay in all cases: NCI-60 one-dose screen, 48 h (100 = growth as untreated, 0 = no growth, -100 = all killed)
Conditions in all cases: 10 µM unless noted
NCI-H23 lung = test system: NCI-H23 lung
NCI-H226 lung = test system: NCI-H226 lung
NCI-H322M lung = test system: NCI-H322M lung
HOP-62 NSCLC = test system: HOP-62 NSCLC
NCI-H460 lung = test system: NCI-H460 lung
NCI-H522 lung = test system: NCI-H522 lung
A549/ATCC NSCLC = test system: A549/ATCC NSCLC
786-0 renal = test system: 786-0 renal
COLO 205 colon = test system: COLO 205 colon
DU-145 prostate = test system: DU-145 prostate
K-562 leukemia = test system: K-562 leukemia
MALME-3M melanoma = test system: MALME-3M melanoma
MDA-MB-231 breast = test system: MDA-MB-231 breast
RXF 393 renal = test system: RXF 393 renal
SF-268 CNS = test system: SF-268 CNS
SF-295 CNS = test system: SF-295 CNS
SF-539 CNS = test system: SF-539 CNS
UACC-257 melanoma = test system: UACC-257 melanoma
M14 melanoma = test system: M14 melanoma

| Compound | growth (NCI-H23 lung) | growth (NCI-H226 lung) | growth (NCI-H322M lung) | growth (HOP-62 NSCLC) | growth (NCI-H460 lung) | growth (NCI-H522 lung) | growth (A549/ATCC NSCLC) | growth (786-0 renal) | growth (COLO 205 colon) | growth (DU-145 prostate) | growth (K-562 leukemia) | growth (MALME-3M melanoma) | growth (MDA-MB-231 breast) | growth (RXF 393 renal) | growth (SF-268 CNS) | growth (SF-295 CNS) | growth (SF-539 CNS) | growth (UACC-257 melanoma) | growth (M14 melanoma) |
| --- | --- | --- | --- | --- | --- | --- | --- | --- | --- | --- | --- | --- | --- | --- | --- | --- | --- | --- | --- |
| COc1ccccc1-[n+]1cc(-c2ccc(-c3ccccc3)cc2)n2c1CCCCC2 | 2.82% (active) | 21.8% | 20% | 12.6% | 7.28% (active) | -12% (active) | 10.3% | 18.5% | -7.92% (active) | 20.7% | 10.5% | 0.879% (active) | 19.1% | 15.2% | 21.2% | -1.81% (active) | 18.2% | -22.9% (active) | 11.1% |
| NC(CCC(=O)NC(CS)C(=O)NCC(=O)O)C(=O)O (centres undefined) | 108% | 101% | 126% | 103% | 106% | 98.3% | 94.2% | 109% | 104% | 112% | 84.2% | 122% | 117% | -24.6% (active) | 103% | 104% | 105% | 101% | 108% |
| CCOC(=O)Cn1c(-c2nonc2NC(=O)c2ccccc2F)nc2ccccc21 | 76.2% | 62.3% | 67.3% | 73.2% | 10.2% | 47.6% | 24% | 46.4% | 60.1% | 53.2% | 31.3% | 77.4% | 62.8% | 64.7% | 50% | 8.34% (active) | 44.7% | 72.1% | 61.5% |
| c1csc(-c2cnc3nonc3n2)c1 | 72.8% | 88.1% | 90.4% | 87.9% | 102% | 70.7% | 94.2% | 101% | 91.3% | 108% | 67.4% | 100% | 82% | 117% | 88.7% | 101% | 96.8% | 75.3% | 89.4% |
| Fc1cc(-c2cnc3nonc3n2)c(Cl)cc1Cl | 94.2% | 111% | 94.1% | 98.3% | 106% | -72.3% (active) | 102% | 79.3% | 60.2% | 85.3% | 28.9% | 41.1% | 83.4% | 93% | 90.9% | 99.4% | 110% | 96% | 76.8% |
| NS(=O)(=O)c1ccc(CCn2c(SCC(=O)N/N=C/c3ccccc3O)nc3ccccc3c2=O)cc1 | 65.4% | 51.1% | 77.5% | 44.4% | 23.1% | 8.06% (active) | 53.9% | 41.7% | 49.9% | 42.7% | 9.2% (active) | 62.3% | 63.4% | 46.7% | 55.8% | 39.7% | 25.6% | 55.6% | 41.5% |
| O=C(O)c1ccccc1Oc1cc(-c2ccco2)nc(OCCN2CCOCC2)n1 | 106% | 97% | 94.6% | 99.9% | 116% | 92.1% | 106% | 96.5% | 103% | 113% | 107% | 98.3% | 98.8% | 115% | 114% | 102% | 108% | 108% | 99.1% |
| O=S(=O)(Nc1ccc2ccccc2c1)N1CCCCC1 | 56.6% | 75.9% | 92.8% | 62.9% | 65.5% | 2.32% (active) | 68.9% | 70.3% | 69.9% | 78.4% | 41.4% | 63.3% | 71.8% | 68.3% | 61.3% | 64% | 70.2% | 61.1% | 38.6% |
| COc1ccc2nc(-c3ccc(-c4noc(-c5ccc(Cl)cc5)n4)cc3)[nH]c2c1 | 63.7% | 93.4% | 67.5% | 97.4% | 79.1% | 88.6% | 72.8% | 98.5% | 67.8% | 48% | 45.1% | 37.1% | 75.6% | 103% | 63.4% | 87.5% | 77.2% | 74.5% | 42.9% |
| Cc1nc(N)nc2c1CCC(Nc1ccccc1)S2 (centres undefined) | 104% | 99.1% | 101% | 112% | 109% | 91% | 97.6% | 103% | 107% | 106% | 93.4% | 96.3% | 106% | 107% | 94.7% | 104% | 96.7% | 101% | 108% |
| O=C1NN(C(=O)c2ccccc2)C(c2ccc(Cl)c(Cl)c2)=C/C1=C\c1ccccc1[N+](=O)[O-] | -16.9% [6.75 µM] (active) | -10.3% [6.75 µM] (active) | 27.1% [6.75 µM] | 37.8% [6.75 µM] | -25% [6.75 µM] (active) | -11.1% [6.75 µM] (active) | 14.4% [6.75 µM] | 31.1% [6.75 µM] | -79.4% [6.75 µM] (active) | 25.3% [6.75 µM] | 15.1% [6.75 µM] | 56.5% [6.75 µM] | 49.9% [6.75 µM] | 7.22% [6.75 µM] (active) | 49% [6.75 µM] | -37.5% [6.75 µM] (active) | 15.2% [6.75 µM] | 35.4% [6.75 µM] | -28% [6.75 µM] (active) |
| CC(C)(CCc1ccccn1)C(=O)CCCc1ccccn1 | 106% | 104% | 116% | 105% | 106% | 108% | 99% | 99.9% | 96.4% | 109% | 95% | 70.4% | 96.2% | 117% | 105% | 120% | 114% | 109% | 98.7% |
| CC(NC(=O)c1ccccc1)C(=O)Nc1ccccc1 (centres undefined) | 105% | 104% | 127% | 103% | 118% | 99.6% | 96.3% | 105% | 106% | 118% | 91.4% | 145% | 115% | 118% | 108% | 125% | 97.2% | 103% | 103% |
| COc1ccc(C2c3cccn3-c3ccccc3N2C(C)=O)cc1 (centres undefined) | 99.3% | 97.3% | 82.6% | 88.8% | 97.4% | 122% | 110% | 106% | 100% | 108% | 42% | 93% | 103% | 99.2% | 95.8% | 98.7% | 108% | 109% | 96.2% |
| O=C(Nc1ccc(-n2ccc3c(NC(=O)c4ccccc4)nccc32)cc1)c1ccc(N2CCOCC2)c(C(F)(F)F)c1 | 37.4% | 43.1% | 48.6% | 21.1% | 3.48% (active) | 29.9% | 6.91% (active) | -26.3% (active) | 16.6% | 38.9% | 17.4% | 55.5% | 52.5% | -66.5% (active) | 37% | -7.34% (active) | 22.6% | 55% | 29.1% |
| c1ccc(CCn2cccc2)nc1 | 106% | 107% | 122% | 98% | 123% | 106% | 109% | 103% | 94.8% | 104% | 98.6% | 114% | 94.9% | 116% | 96.5% | 114% | 106% | 108% | 106% |
